According to PubChem BioAssay AID504332 (National Center for Advancing Translational Sciences (NCATS), 2011):
Out of some 350,000 compounds screened, about 31,000 (8.9%) were called active. Another 15% or so got no clear call; they are omitted. Calls follow the shape of the dose curve; as a rule, active = well fitted inhibition curve with a large enough effect; inconclusive = small, poorly fitted or top-dose-only effect; inactive = no such curve, though single readings can be large or run the other way. The full list was thinned out, with actives kept by preference.

These compounds were tested against Histone-lysine N-methyltransferase EHMT2 (Homo sapiens) (UniProt Q96KQ7) (assay: qHTS Assay for Inhibitors of Histone Lysine Methyltransferase G9a). Details: G9a H3K9 monomethylation, AlphaScreen, 2 h; series mostly up to 59 µM; activity, negative = inhibition: at the top concentration.
How it was run: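 Methyltransferase reactions run at room temperature for 2 h (20 nM enzyme, 500 nM biotin-H3K9 peptide, 20 uM SAM) after a 15 min compound preincubation; product detected by AlphaScreen beads and anti-H3K9me1 antibody.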
% is scaled to controls: 0 for no effect and ±100 for the full control effect; potency is read from the fitted curve at half-maximal effect.
Also: nearly all actives have a fitted effect of over 75% in size.

Chain of Histone-lysine N-methyltransferase EHMT2 (Homo sapiens) (Q96KQ7 913-1193 limits assumed): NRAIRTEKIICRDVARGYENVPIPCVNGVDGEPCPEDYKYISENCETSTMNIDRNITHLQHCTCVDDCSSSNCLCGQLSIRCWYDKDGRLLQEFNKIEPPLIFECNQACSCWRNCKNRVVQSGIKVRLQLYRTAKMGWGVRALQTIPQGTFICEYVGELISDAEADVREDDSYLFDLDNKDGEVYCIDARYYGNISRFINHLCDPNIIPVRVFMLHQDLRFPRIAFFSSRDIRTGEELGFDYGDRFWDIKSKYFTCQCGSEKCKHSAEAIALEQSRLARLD

activity, negative = inhibition, inactive:
Cc1ccc(CC(=O)Nc2ccc(OC(F)F)c(Cl)c2)cc1C 33%
Cc1ccc(S(=O)(=O)N(Cc2nc(-c3ccc(Cl)cc3)no2)C2CCCCC2)cc1 19%
CSCCC(NC(=O)c1ccco1)C(=O)NCCc1ccc(F)cc1 (centres undefined) 40.1% [at 12.7 µM]
CCCCNC(=O)CCn1c(=S)[nH]c2cc3c(cc2c1=O)OCO3 5.03% [at 0.0925 µM]
Cc1onc(-c2ccc(F)cc2F)c1C(=O)Nc1cccc(C(F)(F)F)c1 3.49%
O=[N+]([O-])c1cc(C(F)(F)F)ccc1NCCc1ccncc1 21.9% [at 102 µM]
CCOC(=O)CC1COCCN1C(=O)c1cc(COc2ccc(F)c(F)c2)on1 (centres undefined) -0.953% [at 102 µM]
COc1ccc(S(=O)(=O)NCc2cccnc2)cc1NC(=O)c1ccc(C)cc1 -33.4% [at 102 µM]
Cc1cccc(NC(=O)c2nc[nH]c2C(=O)NCC(=O)OCc2ccccc2)c1 18.7%
CCN1C(=O)[C@H]2[C@@H](c3ccc(-c4ccc(F)cc4)cc3)N[C@@](Cc3ccccc3)(C(=O)OC)[C@H]2C1=O 15.2% [at 2.33 µM]
CCC(=O)c1cc(F)ccc1OCC(=O)Nc1ccc2c(c1)OCCO2 -5.64% [at 12.7 µM]
CC1CCCN(c2nc3c(S(=O)(=O)c4ccc(C(C)C)cc4)nnn3c3ccsc23)C1 (centres undefined) 6.43%
Cc1cc(C)cc(NC(=O)c2cnc3sc(N4CCCC4)nn3c2=O)c1 4.91%
Cc1ccc(CSc2nc(-c3ccccc3)c(C#N)c(=O)[nH]2)cc1 16.7% [at 2.33 µM]
Cc1cccc(CC(=O)N2CC(=O)Nc3ccc(F)cc3C2c2ccccc2)c1 (centres undefined) 2.59%
COCCCNc1nc2c(-c3cccc(C)c3)nnn2c2ccc(Cl)cc12 3.35% [at 0.501 µM]
CCN(CC)S(=O)(=O)c1ccc2c(c1)N(CC(=O)NCc1ccccc1)C(=O)CS2 7.17%
Cc1cc(-c2n[nH]c(=S)n2/N=C/c2ccco2)n[nH]1 -104% [at 12.7 µM]
O=C(COc1ccccc1)NCc1ccc2c(c1)CCN2C(=O)c1ccc(F)cc1 -0.362%
CCCn1c2ccccc2c2cnn(CC(=O)N(C)c3ccccc3CC)c(=O)c21 -27.2%
COc1ccc(Cn2c(=O)c3oc4ccccc4c3n(CC(=O)Nc3ccc(F)cc3F)c2=O)cc1 2.4%
COCC(C)NS(=O)(=O)c1ccc(N2CCCCS2(=O)=O)cc1 (centres undefined) 7.99%
COc1cccc(CNC(=O)CSc2c3c(nc4cc(Cl)ccc24)CCCC3)c1 -2.82%
COc1ccccc1NC(=O)CCC(=O)OC(C)C(=O)c1ccccc1 (centres undefined) -6.17% [at 102 µM]
CCOC(=O)[C@H]1[C@H]2COc3ccc(OC)cc3[C@@H]2N2C(=O)c3ccc(F)cc3NC(=O)[C@@]12C 22.3% [at 2.33 µM]
COc1ccc(CCN2C(=O)c3oc4cc(C)cc(C)c4c(=O)c3C2c2ccccc2F)cc1OC (centres undefined) 5.08%
Cc1cccc(N=C2SC(C)CN2C(=O)CN2C(=O)NC3(CCCC3)C2=O)c1 (centres undefined) -1.2% [at 0.501 µM]
Nc1c(Cl)cc(-c2csc(N3CCCC3c3nc4cc(Cl)c(Cl)cc4n3CCOCCO)n2)cc1Cl (centres undefined) 23.4% [at 102 µM]
CCN(Cc1ccccc1)C(=O)Cc1ccc(OC)c(S(=O)(=O)N2CCOCC2)c1 -30.1% [at 102 µM]
Cn1c(-c2ccc(F)cc2)cc2onc(-c3ccccc3Cl)c2c1=O 20.7% [at 2.33 µM]
Cc1ccc(CC2(O)CCN(CCOc3ccc(O)cc3)CC2)cc1 31.1%
CC(C)(C)N1C(=O)[C@H]2[C@@H](c3ccc(Br)cc3)N3C(=O)N(c4cccc(Cl)c4)C(=O)[C@@]3(C)[C@H]2C1=O -8.49% [at 2.33 µM]
CS(=O)(=O)c1ccc(-c2nnn(CC(=O)Nc3ccc4c(c3)OCCO4)n2)cc1 -35.3% [at 102 µM]
CC(C)CCN1CCC(C)(NC(=O)c2ccccc2)C1=O (centres undefined) -0.393% [at 0.501 µM]
C=CCc1c(C)nc2cc(-c3ccccc3)[nH]n2c1=O 35%
Cc1ccc(-n2nc(C)c3c(C)cc(=O)n(CC(=O)Nc4ccc(C(C)C)cc4)c32)cc1 16.2%
CCCN1CCN(C(=O)CCCNC(=O)c2ccc(Cl)cc2)CC1 -12.5% [at 102 µM]
COc1ccccc1OCCOc1ccc(/C=N/n2cnnc2)cc1 -8.1% [at 12.7 µM]
Cc1noc(NS(=O)(=O)c2ccc(NC(=O)c3oc4ccc(F)cc4c3C)cc2)c1C -20.8% [at 102 µM]
COC(=O)c1c(NC(=O)CCCC(=O)O)sc2c1CCCCC2 23% [at 12.7 µM]
Cc1cccc(C(=O)Nc2ccc(S(=O)(=O)N3CCCCC3c3cccnc3)cc2)c1 (centres undefined) 2.32%
CC(C)N(Cc1nnc(-c2ccccc2Br)o1)C(=O)c1cc(Cl)nc2ccccc12 -53.3% [at 12.7 µM]
COC(=O)c1ccc(NC(=O)CSc2nnc(-c3ccncc3)n2C)cc1 0.0579% [at 102 µM]
Cn1c(SCC(=O)N2CCCc3ccccc32)ncc(C(=O)Nc2ccc(F)cc2)c1=O -2.34%
O=C(N/N=C\c1ccc(Br)cc1)c1ccc(Cn2cccn2)o1 12.6%
O=C(COc1ccccc1[N+](=O)[O-])NC1CC1 8.63% [at 102 µM]
Cc1cccc(C)c1Nc1nnc(SCC(=O)Nc2sccc2C#N)s1 -7.51%
Cc1ccc(-n2ncc3c(=O)n(Cc4cccc(C(F)(F)F)c4)cnc32)cc1C 4.7%
O=C(NCCCc1ccccc1)c1ccc2c(c1)sc1nc(-c3ccc(F)cc3)cn12 -17.8%
COCc1cc(=O)oc2cc(NS(=O)(=O)c3ccc(C)cc3)ccc12 -1.12% [at 102 µM]
Cc1ccc(C(=O)Oc2ccc(C(=S)N3CCOCC3)cc2)cc1 10.7% [at 2.33 µM]
O=C(NCc1ccco1)c1ccc([N+](=O)[O-])cc1Cl 17.2% [at 102 µM]
Cc1nn(Cc2ccccc2)c(C)c1C(=O)N1CCN(CC(=O)Nc2ccccc2Cl)CC1 -4.66%
O=S(=O)(NC1CCN(S(=O)(=O)c2ccc3c(c2)OCCO3)CC1)c1c(F)cccc1F 3.66% [at 12.7 µM]
Cc1cnc(CN(C)C(=O)CC2C(=O)NCCN2Cc2cccc(F)c2F)[nH]1 (centres undefined) -5.82% [at 102 µM]
CC(C)(C)OC(=O)NCCCCCNC(=O)c1[nH]cnc1C(=O)Nc1nccs1 3.9% [at 0.501 µM]
CCOc1ccc(NC(=O)C2CCCN(C(=O)Nc3ccccc3)C2)cc1 (centres undefined) -10.8%
Cc1cccc(OCc2ccc(C(=O)Nc3ccc(F)cc3)cc2)c1 16.2%
CCCNC(=O)CCC(=O)N1Cc2ccccc2Oc2ncccc21 -5.24%
Cc1ccc(C(=O)N2CCN(C(=O)N3CCOCC3)CC2)cc1 -4.57%
CCCCC(CC)CNC(=O)C1CCN(S(=O)(=O)c2cccc3nsnc23)CC1 (centres undefined) 3.29%
Cc1cc(C(=O)COc2ccccc2Cl)c(C)n1C1CC1 15.7% [at 0.501 µM]
Cc1ccc(-c2cc(C(F)(F)F)c(C#N)c(SCC(=O)Nc3ccccc3)n2)cc1 6.72%
O=C(CNC(=O)c1ccc2ccccc2c1)Nc1ncccc1O 20.5% [at 2.33 µM]
COc1cccc(-c2ccc3c(c2)S(=O)(=O)c2cccc(C(=O)O)c2C3=O)c1OC -17.9% [at 0.501 µM]
O=C(NCC1CCCO1)c1cc2c([nH]c3ccccc32)c(-c2ccc(F)cc2)n1 (centres undefined) 6.78% [at 12.7 µM]
O=C(Nc1cccc(C(F)(F)F)c1)c1cc(Br)cc(Br)c1O -37% [at 12.7 µM]
Cc1ccc(NC(=O)CCN2C(=O)c3ccccc3C2=O)cc1C 4.98% [at 102 µM]
COc1cccc(NC(=O)Cn2c(=O)cc(C)c3c(C)nn(-c4cccc(F)c4)c32)c1 6.73%
Cc1ccc(NC(=O)CSc2nc3c([nH]c4ccccc43)c(=O)n2-c2ccccc2)cc1Cl 0.779%
Cc1ccc(CC2C(=O)N(c3ccc(F)cc3)C(=O)C2C)cc1 (centres undefined) 2.4% [at 0.501 µM]
COc1ccc(NC(=O)c2sc3nc(-c4cc5cccc(OC)c5oc4=O)[nH]c(=O)c3c2C)cc1 -3.24%
CCc1nn(CC(=O)N2CCN(c3ccc(Cl)cc3)CC2)c(=O)c2cc3occc3n12 -0.323%
CCN(CC(=O)Nc1c(F)cccc1F)C(=O)c1ccc(Sc2nncn2C)c([N+](=O)[O-])c1 -3.94% [at 102 µM]
COc1ccccc1CNC(=O)c1ccc(-n2c(C)cc3c2CCCC3)cc1 -4.16%
CCS(=O)(=O)c1ncc(N(Cc2ccc(F)cc2)Cc2ccco2)c(C(=O)Nc2cc(C)ccc2C)n1 3.17%
COC(=O)c1sc(N2CCN(Cc3ccccc3)CC2)nc1N -23.6% [at 102 µM]

Potency, inactive:
COc1ccc(OC)c2sc(N3CCN(C(=O)C4COc5ccccc5O4)CC3)nc12 (centres undefined)
CC(OC(=O)c1ccc(S(=O)(=O)N2CCOCC2)cc1)c1ccccc1 (centres undefined)

Potency, active:
COC(=O)c1ccc(NCC(=O)c2ccccc2)cc1 50.1 µM
COc1ccc(NCCc2ccccn2)cc1 39.8 µM
CS(=O)(=O)c1ccc2c(c1)SC1=NC(=O)/C(=C/c3ccco3)C(=N)N12 50.1 µM
CCOC(=O)c1c(NC(=O)CSc2cn(CC)c3ccccc23)sc2c1CCC2 56.2 µM
Cc1ccc(-c2noc(C3CCCN(C(=O)c4cccc(Cl)c4)C3)n2)o1 (centres undefined) 39.8 µM
N#CC1=C(N)Oc2c(sc3ccccc23)C1c1ccco1 (centres undefined) 39.8 µM
Nc1ncc(CN2CCCC(C(=O)Nc3ccc(-c4ccco4)cc3)C2)cn1 (centres undefined) 50.1 µM
Cn1cc(Cl)c(C(=O)NNC(=S)Nc2cccc(Cl)c2)n1 15.8 µM
CC(C)Sc1nnc([C@H](Cc2ccccc2)NC(=O)OC(C)(C)C)o1 35.5 µM
Cc1ccccc1-c1nc(C#N)c(NCc2ccco2)o1 39.8 µM
COc1ccc(-c2cc(C(=O)NC(Cc3c[nH]c4ccccc34)C(=O)O)c(C)o2)cc1OC (centres undefined) 10 µM
Cc1csc(Nc2ccc(Cl)cc2)[n+]1-c1ccc(Cl)cc1 20 µM
C=CCn1c(CSc2nc3ccccc3s2)nnc1SCC(=O)NCc1ccco1 44.7 µM
O=C(Cc1ccc2c(c1)CCCC2)Nc1ccccc1Cl 44.7 µM
Cc1nn(-c2ccccc2)c(Cl)c1/C=C/C(=O)c1ccc(O)cc1 15.8 µM
COC(=O)C(C)Sc1nc2c(c(=O)n(C)c(=O)n2C)n1Cc1cccc(C)c1 (centres undefined) 20 µM
O=C(NCc1ccco1)c1sc2cccc(F)c2c1Cl 8.91 µM
Cc1nnc(SCC(=O)Nc2ccc(S(=O)(=O)Nc3ccc(Cl)nn3)cc2)s1 79.4 µM
Brc1ccc(-c2csc(N/N=C/c3cccnc3)n2)cc1 14.1 µM
CCOC(=O)c1c(NC(=O)/C=C/c2ccco2)sc(C)c1C 44.7 µM
